Test results taken from PubChem BioAssay (NCATS).
Results filed as inconclusive are left out. A number with no mark means an inactive call. The source made the active and inactive calls. Calls come from the whole dose curve; as a rule, active = well fitted inhibition curve with a large enough effect; inconclusive = small, poorly fitted or top-dose-only effect; inactive = no such curve, though single readings can be large or run the other way.

These molecules were tested on Zika virus NS2B-NS3 protease (linked construct) (assay: Primary screen NINDS Rhodamine qHTS for Zika virus inhibitors (AID 1347160; note: nearly all actives have a fitted effect of over 55% in size)). Details: purified NS2B-NS3 protease, Rhodamine110 substrate fluorescence; series mostly up to 57.1 µM; activity change, negative = inhibition: at the top concentration.
In short: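 Single-chain NS2B-NS3 protease, 25 nM, pH 8.0; compounds preincubated 15 min. Activity: Rhodamine110 release from 1.5 microM substrate over 15 min, room temperature, data fitted to 4-parameter Hill.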
% is set by controls: 0 for no effect and ±100 for the full control effect; potency is the fitted concentration of half-maximal effect.

Row | SMILES | activity change, negative = inhibition | outcome | Potency
1 | COc1ccccc1-n1c(SCC(=O)Nc2nc3ccc(C)cc3s2)nc2c(c1=O)SCC2 | 42% [at 33.1 µM] | – | –
2 | CCOC(=O)c1ccnc(CNCC(=O)N(CC)CCN(C)C)c1 | 19.1% | – | –
3 | CC(C)Nc1cc(-c2c[nH]c(C(=O)N[C@H](CO)c3cccc(Cl)c3)c2)c(Cl)cn1 | 22.2% | – | –
4 | CC(C)[C@@H](C)/C=C/[C@@H](C)[C@H]1CC[C@H]2C3=CC=C4C[C@@H](O)CC[C@]4(C)[C@H]3CC[C@]12C | 23% [at 33.1 µM] | – | –
5 | NCCOCCOCCNC(=O)Cc1ccc(Nc2nc(NCc3ccc(F)cc3)nc(NCC3CCCCC3)n2)cc1 | 673% | – | –
6 | CC(=O)N[C@H]1CCN(c2ccc(C3=NOC(CN[S+](=O)([O-])C(C)C)C3)cc2F)C1 (some centres undefined) | 7.14% | – | –
7 | CCOc1nc2cccc(C(=O)O)c2n1Cc1ccc(-c2ccccc2-c2noc(=O)[nH]2)cc1 | – | inactive | –
8 | CC(C)=CCCC1(C)Oc2cc3c(c4c2C2C(O4)C(C)(O)CCC21)CN(C(CCC(=O)O)C(=O)O)C3=O (centres undefined) | 3% [at 33.1 µM] | – | –
9 | CCOC(=O)c1c(C)nn(-c2cccc([N+](=O)[O-])c2)c1C | 33.8% | – | –
10 | CC(C)NC[C@H](O)COc1ccc(CCOCC2CC2)cc1 | 30.3% | – | –
11 | O=C(NC[C@H](O)CN1CCc2ccccc2C1)c1cc(NC2COC2)ncn1 | – | inactive | –
12 | CN1C(=O)c2ccccc2-n2c(nc3ccccc3c2=O)/C1=C/c1ccccc1 | 4.97% [at 33.1 µM] | – | –
13 | CC1CCC2(C)C(CC(O)C(O)C23CO3)C1(C)CCC1=CC(=O)OC1O (centres undefined) | – | inactive [at 33.1 µM] | –
14 | c1ccc(Cc2ncc3c(n2)CCNCC3)cc1 | 1.36% | – | –
15 | O=C(/C=C/c1ccc(O)cc1)OCC1=CC2OC(=O)C3=CO[C@@H](O[C@@H]4O[C@H](CO)[C@@H](O)[C@H](O)[C@H]4O)[C@H]1[C@@H]32 (some centres undefined) | 4.92% [at 33.1 µM] | – | –
16 | N#Cc1ccnc(N2C(=O)CC[C@H]2C(=O)N(c2cncc(F)c2)[C@H](C(=O)NC2CC(F)(F)C2)c2ccccc2Cl)c1 | -23.6% | – | –
17 | Cc1cc(N2CCCCC2)nc2ccccc12 | 20.1% | – | –
18 | CN(NC(=O)CC(=O)NN(C)C(=S)c1ccccc1)C(=S)c1ccccc1 | – | inactive | –
19 | CC(NC(=O)CC(=O)O)c1nc2ccccc2c(=O)[nH]1 (centres undefined) | – | – | 25.1 µM (active)
20 | COc1ccc2c(c1)OC[C@]1(O)c3cc4c(cc3O[C@H]21)OCO4 | -0.46% [at 33.1 µM] | – | –

Row | SMILES | activity change, negative = inhibition | outcome | Potency
21 | Cc1nnc(C(C)C)n1C1CC2CCC(C1)N2CCC(NC(=O)C1CCC(F)(F)CC1)c1ccccc1 (centres undefined) | – | inactive | –
22 | CCC[C@@H]1C[C@@H](C(=O)N[C@H](C(C)Cl)[C@H]2O[C@H](SC)[C@H](O)[C@@H](O)[C@H]2O)N(C)C1 (some centres undefined) | 8.09% | – | –
23 | C=C1C(OC(C)=O)C(=O)C2C(C)(C)C(OC(C)=O)CCC2(C)C1CC(OC(C)=O)/C(C)=C/COC(C)=O (centres undefined) | 21.3% [at 33.1 µM] | – | –
24 | O=C(OCc1cccc(O)c1O[C@@H]1O[C@H](CO)[C@@H](O)[C@H](O)[C@H]1O)C1(O)C(=O)C2C=CC1C1C=CC(=O)C(O)(C(=O)OCc3cccc(O)c3O[C@@H]3O[C@H](CO)[C@@H](O)[C@H](O)[C@H]3O)C21 (some centres undefined) | 9.86% [at 15.1 µM] | – | –
25 | CN1C(=O)c2ccccc2-n2c(nc3ccccc3c2=O)[C@@]12O[C@H]2c1ccccc1 | -9.68% [at 33.1 µM] | – | –
26 | O=C1NCc2nc3ccccc3c(=O)n2C1Cc1c[nH]c2ccccc12 (centres undefined) | -5.13% [at 33.1 µM] | – | –
27 | CC1=C2CC3OC3(C)CCC3OC3(C)CC2OC1=O (centres undefined) | -9.7% | – | –
28 | C=C1CC/C=C(/CO)C(=O)C[C@@H]2[C@@H]1CC2(C)C | 10.4% | – | –
29 | CC(C)(C)c1cc(CN2CCN(CC(O)c3ccc(Cl)cc3)CC2)cc(C(C)(C)C)c1O (centres undefined) | 72.2% | – | –
30 | CC1(C)CCCC2(C)C3=C(C(=O)OC3O)C(O)CC12 (centres undefined) | -21.4% | – | –
31 | CCNC(=O)CCC/C=C\C[C@@H]1[C@@H](/C=C/C(O)CCc2ccccc2)[C@@H](O)C[C@@H]1O (some centres undefined) | 13.3% | – | –
32 | C=C1C2=CC(O)C(C)C1(C)CC/C(C)=C/CCC1(C)OC1C2=O (centres undefined) | 1.72% [at 33.1 µM] | – | –
33 | Nc1ncnc2c1ncn2[C@H]1CCCO1 | – | inactive | –
34 | CC1CCC2C(C)(C)C(O)CCC2(C)C12Cc1c(O)cc3c(c1O2)CN(C(CCC(N)=O)C(=O)O)C3=O (centres undefined) | 4.29% [at 33.1 µM] | – | –
35 | CCC(CCO[C@@H]1O[C@H](CO[C@H]2OC[C@](O)(CO)[C@H]2O)[C@@H](O)[C@H](O)[C@H]1O)C(C)(C)O (some centres undefined) | 15.3% [at 33.1 µM] | – | –
36 | C[C@@H]1C/C=C/C=C\C=C\C=C\[C@H](O[C@@H]2O[C@H](C)[C@@H](O)[C@H](N)[C@@H]2O)C[C@@H]2O[C@](O)(C[C@@H](O)C[C@H]3O[C@@H]3/C=C/C(=O)O1)C[C@H](O)[C@H]2C(=O)O | 15.3% [at 15.1 µM] | – | –
37 | CC1(C)CC2C(O)C3=C(CC(C)(O)C2C1)C(=O)OC3O (centres undefined) | 17.9% | – | –
38 | CC[C@H]1OC(=O)[C@H](C)[C@@H](O[C@H]2C[C@@](C)(OC)[C@@H](O)[C@H](C)O2)[C@H](C)[C@@H](O[C@@H]2O[C@H](C)C[C@H](N(C)C)[C@H]2O)[C@@](C)(O)C[C@@H](C)[C@@H]2N[C@@H](COCCOC)OC([C@H]2C)[C@]1(C)O | 22.3% | – | –
39 | CC1(C)C[C@H]2C3=CCC4[C@@]5(C)CC[C@H](O[C@H]6O[C@H](C(=O)O)[C@@H](O)[C@H](O)[C@H]6O[C@H]6O[C@H](CO)[C@@H](O)[C@H](O)[C@H]6O[C@@H]6O[C@H](CO)[C@@H](O)[C@H](O)[C@H]6O)[C@](C)(CO)C5CC[C@@]4(C)[C@]3(C)CC[C@@]2(C)[C@H](O[C@@H]2OC[C@H](O)[C@H](OC3O[C@H](CO)[C@@H](O)[C@H](O)[C@H]3O)[C@H]2O)[C@@H]1O (some centres undefined) | -4.25% [at 10.7 µM] | – | –
